Values joined by “and” are separate entries in the source; they are usually repeats but may differ in a detail not shown here. Equal values may be shown once.
Each molecule was assayed on DIPGX29 (H3.3 K27M diffuse intrinsic pontine glioma line) (assay: growth inhibition (% activity, log2 RLU normalised to DMSO / staurosporine); higher = more growth inhibition). Details: 33 µM.
Procedure, shortened: (§1)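 On Geltrex-coated 384-well plates, pHGG cell lines and H9-derived neural stem cells were grown with approved drugs pinned in at a single final concentration of about 33 μM, in triplicate, for 7 days at 37 °C, 5% CO2. Per-plate normalisation of log2-transformed CellTiter-Glo luminescence to % activity between solvent and positive control wells followed. Each growth-inhibition value is the median over the replicates.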
In the case of C[C@@H](NCCCc1cccc(C(F)(F)F)c1)c1cccc2ccccc12, the growth inhibition is reported as 8.61%.
Clc1ccc2c(c1)CCc1cccnc1C2=C1CCNCC1 showed a growth inhibition of -4.02%.
CCc1cc(C(N)=S)ccn1 showed a growth inhibition of -2.89%.

These molecules were tested on DIPGX37 (H3.3 K27M diffuse intrinsic pontine glioma line) in the same assay as above. Details: 33 µM.
Procedure, shortened: as §1
Work on CCN[C@H]1CN(CCCOC)S(=O)(=O)c2sc(S(N)(=O)=O)cc21 yielded a growth inhibition of 0.875%.
For C=C1CCC(O)CC1=CC=C1CCCC2(C)C1CCC2C(C)CCCC(C)(C)O (configuration not stated), the growth inhibition was 2.58%.
Molecule O=c1c(-c2ccc(O)cc2)coc2cc(O)ccc12 has a growth inhibition of -0.456%.
CC(C)Cc1ccc(C(C)C(=O)O)cc1 (configuration not stated) was tested, and the growth inhibition was 2.64% and 0.0742%.
With Cn1c(CNc2ccc(C(=N)N)cc2)nc2cc(C(=O)N(CCC(=O)O)c3ccccn3)ccc21 the growth inhibition was 3.45%.
In the case of CC(C)C[C@H](NC(=O)[C@H](CCc1ccccc1)NC(=O)CN1CCOCC1)C(=O)N[C@@H](Cc1ccccc1)C(=O)N[C@@H](CC(C)C)C(=O)[C@@]1(C)CO1, the growth inhibition is reported as 59.1%.
C[N+](C)(C)CCCCCC[N+](C)(C)C was tested, and the growth inhibition was -1.26%.
In the case of COc1cc(/C=C/C(=O)N2CCN(CC(=O)N3CCCC3)CC2)cc(OC)c1OC, the growth inhibition is reported as 0.826%.
With O=C(CCCN1CC=C(n2c(=O)[nH]c3ccccc32)CC1)c1ccc(F)cc1 the growth inhibition was -3.22%.
Work on Cc1nnc(C(C)C)n1C1C[C@H]2CC[C@@H](C1)N2CC[C@H](NC(=O)C1CCC(F)(F)CC1)c1ccccc1 (stereo in doubt) yielded a growth inhibition of 1.42%.
Molecule CCCCC(=O)N(Cc1ccc(-c2ccccc2-c2nnn[nH]2)cc1)[C@H](C(=O)O)C(C)C has a growth inhibition of -1.28%.
Molecule CCN(CC)C(=O)/C(C#N)=C/c1cc(O)c(O)c([N+](=O)[O-])c1 has a growth inhibition of 1.83%.
CN1CCC(=C2c3ccccc3C=Cc3ccccc32)CC1 gave a growth inhibition of -0.405%.
With CCCCC(=O)O[C@]1(C(=O)CO)[C@@H](C)C[C@H]2[C@@H]3CCC4=CC(=O)C=C[C@]4(C)[C@@]3(F)[C@@H](O)C[C@@]21C the growth inhibition was 4.71%.
Work on O=C1OC(CN2CCOCC2)CN1/N=C/c1ccc([N+](=O)[O-])o1 (configuration not stated) yielded a growth inhibition of 1.22%.
NC[C@@H]1O[C@H](O[C@H]2[C@@H](O)[C@H](O[C@@H]3[C@@H](O)[C@H](N)C[C@H](N)[C@H]3O[C@H]3O[C@H](CN)[C@@H](O)[C@H](O)[C@H]3N)O[C@@H]2CO)[C@H](N)[C@@H](O)[C@@H]1O gave a growth inhibition of 0.68%.
Work on C[C@@H]1CN(c2c(F)c(F)c3c(=O)c(C(=O)O)cn(C4CC4)c3c2F)C[C@H](C)N1 yielded a growth inhibition of -8.88%.
Molecule NC[C@H]1O[C@H](O[C@H]2[C@H](O)[C@@H](O[C@H]3O[C@H](CO)[C@@H](O)[C@H](N)[C@H]3O)[C@H](N)C[C@@H]2N)[C@H](N)C[C@@H]1O has a growth inhibition of -0.159%.
In the case of Cn1c(=O)c2c(ncn2CC(O)CO)n(C)c1=O (configuration not stated), the growth inhibition is reported as 3.99%.
In the case of C[C@@H](Oc1cc(-c2cnn(C3CCNCC3)c2)cnc1N)c1c(Cl)ccc(F)c1Cl, the growth inhibition is reported as 7.08%.
CCC(=O)NCC[C@@H]1CCc2ccc3c(c21)CCO3 was tested, and the growth inhibition was -0.134%.
In the case of CO[C@H]1C[C@@H]2CC[C@@H](C)[C@@](O)(O2)C(=O)C(=O)N2CCCC[C@H]2C(=O)O[C@H]([C@H](C)C[C@@H]2CC[C@@H](OC(=O)C(C)(CO)CO)[C@H](OC)C2)CC(=O)[C@H](C)/C=C(\C)[C@@H](O)[C@@H](OC)C(=O)[C@H](C)C[C@H](C)/C=C/C=C/C=C/1C, the growth inhibition is reported as 0.103%.
Molecule CC1(C)S[C@@H]2[C@H](NC(=O)[C@H](NC(=O)N3CCNC3=O)c3ccccc3)C(=O)N2[C@H]1C(=O)O has a growth inhibition of 0.459%.
Molecule NC[C@H](O)c1ccc(O)c(O)c1 has a growth inhibition of 2.54%.
In the case of CC[C@H](C)C(=O)O[C@H]1CCC=C2C=C[C@H](C)[C@H](CC[C@@H]3C[C@@H](O)CC(=O)O3)[C@H]21, the growth inhibition is reported as -2.48%.
Work on CNC[C@H](O)c1cccc(O)c1 yielded a growth inhibition of -0.539%.
CC[C@@]1(O)C(=O)OCc2c1cc1n(c2=O)Cc2cc3c(CN(C)C)c(O)ccc3nc2-1 showed a growth inhibition of 21.8%.
CC(=O)N[C@H]1[C@H]([C@H](O)[C@H](O)CO)OC(C(=O)O)=C[C@@H]1NC(=N)N was tested, and the growth inhibition was 2.89%.
With OC[C@H]1O[C@H](O[C@]2(CCl)O[C@H](CCl)[C@@H](O)[C@@H]2O)[C@H](O)[C@@H](O)[C@H]1Cl the growth inhibition was -0.64%.
C[C@]12CC[C@H](O)CC1=CC[C@@H]1[C@@H]2CC[C@]2(C)C(c3cccnc3)=CC[C@@H]12 was tested, and the growth inhibition was -0.544%.
Molecule CO[C@H]1O[C@@H]2O[C@@]3(C)CC[C@H]4[C@H](C)CC[C@@H]([C@H]1C)[C@@]24OO3 has a growth inhibition of 0.466%.
Molecule CN(C)CCOc1ccc(/C(=C(/CCCl)c2ccccc2)c2ccccc2)cc1 has a growth inhibition of 1.15%.
CCCCOc1ccc(OCCCN2CCOCC2)cc1 showed a growth inhibition of 2.14%.
Cc1ccc(N(CC2=NCCN2)c2cccc(O)c2)cc1 was tested, and the growth inhibition was -4.29%.
Molecule COc1cc(C)c(/C=C/C(C)=C/C=C/C(C)=C/C(=O)O)c(C)c1C has a growth inhibition of -2.81%.
With C[C@]12CCC(=O)C=C1CC[C@@H]1[C@@H]2[C@@H](O)C[C@@]2(C)[C@H]1CC[C@]2(O)C(=O)CO the growth inhibition was 3.35%.
C[C@@H](NCCCc1cccc(C(F)(F)F)c1)c1cccc2ccccc12 was tested, and the growth inhibition was 3.26%.
Clc1ccc2c(c1)CCc1cccnc1C2=C1CCNCC1 was tested, and the growth inhibition was -0.355%.
For CCc1cc(C(N)=S)ccn1, the growth inhibition was -1.22%.
